Experimental data published in PubChem BioAssay (NCI).
Compounds without any hit were thinned out: in the full panel of roughly 79,000, 15% have a hit. A number with no mark means an inactive call. The source made the active and inactive calls. Cut-off read from the data, not from the text of the source: active = growth inhibition above about 70%; inactive = the rest. Where a SMILES comes first, the peptide text is derived from it. [ ]: non-standard residue; d: D form. Phe(4-Cl) = N[CH](Cc1ccc(Cl)cc1)C(=O)O; 3Pal = N[CH](Cc1cccnc1)C(=O)O

Experiments:
[1] = NCI Yeast Anticancer Drug Screen. Data for the rad50 strain (AID 155);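 note: 0% = growth of vehicle-only cultures of the same strain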; details: S. cerevisiae rad50 strain growth inhibition, hits give high values
How it was run: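 Compounds were tested on a yeast strain with an engineered DNA damage repair alteration; the reported value is growth inhibition normalised to vehicle treatment.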

[2] = NCI Yeast Anticancer Drug Screen. Data for the mec2-1 strain (AID 157); details: S. cerevisiae mec2-1 strain, hits give high values
How it was run: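 Vehicle-treated cultures served as reference for growth inhibition of compound-exposed mec2-1 yeast.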

[3] = NCI Yeast Anticancer Drug Screen. Data for the sgs1 mgt1 strain (AID 161);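 note: 0% = growth of cultures given vehicle only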; details: S. cerevisiae sgs1 mgt1 strain, hits give high values
How it was run: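 Genetically altered yeast, compound exposure, growth inhibition relative to vehicle.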

[4] = NCI Yeast Anticancer Drug Screen. Data for the cln2 rad14 strain (AID 165);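 note: 0% = growth equal to vehicle treated cultures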; details: S. cerevisiae cln2 rad14 strain, hits give high values
How it was run: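 Each compound was tested on cln2 rad14 yeast. Inhibition of growth was calculated against vehicle-exposed controls.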

[5] = NCI Yeast Anticancer Drug Screen. Data for the bub3 strain (AID 167); details: S. cerevisiae bub3 mutant strain, hits give high values
How it was run: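 Growth of a checkpoint-deficient yeast mutant is measured after compound exposure. Values represent inhibition relative to vehicle.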

[6] = NCI Yeast Anticancer Drug Screen. Data for the mlh1 rad18 strain (AID 175); details: S. cerevisiae mlh1 rad18 strain growth inhibition, hits give high values
How it was run: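 Vehicle-treated cultures served as the reference for growth inhibition in a yeast strain carrying DNA damage repair alterations exposed to each compound.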

[7] = at 5.0 µM (retest, dose inferred, filed as 0.5)
[8] = at 50.0 µM (retest, dose inferred, filed as 5.0)

| Structure (SMILES) | growth inhibition [1, 7] | growth inhibition [1, 8] | growth inhibition ([1]; at 50.0 µM) | growth inhibition [2, 7] | growth inhibition [2, 8] | growth inhibition ([2]; at 50.0 µM) | growth inhibition [3, 7] | growth inhibition [3, 8] | growth inhibition ([3]; at 50.0 µM) | growth inhibition [4, 7] | growth inhibition [4, 8] | growth inhibition ([4]; at 50.0 µM) | growth inhibition [5, 7] | growth inhibition [5, 8] | growth inhibition ([5]; at 50.0 µM) | growth inhibition [6, 7] | growth inhibition [6, 8] | growth inhibition ([6]; at 50.0 µM) |
| --- | --- | --- | --- | --- | --- | --- | --- | --- | --- | --- | --- | --- | --- | --- | --- | --- | --- | --- |
| CN(C)C(=S)Oc1ccc(C(C)(C)C)cc1 | -156% | -68% | 50.9% | -53% | -59% | -14.4% | -65% | -47% | 40.5% | -72% | -68% | -34.7% | -65% | -27% | 60.4% | -129% | -123% | 29.1% |
| CCCC(=O)C1=C(O)C(Cc2c(O)c(C)c(O)c(C(=O)CCC)c2O)=C(O)C(C)(C)C1=O | -1% | 52% | 98.2% (active) | 4% | 34% | 92.9% (active) | 6% | 56% | 98.5% (active) | -4% | 83% (active) | 99.1% (active) | -1% | 92% (active) | 98.3% (active) | 7% | 66% | 99% (active) |
| O=C(CC(=O)c1cccnc1)c1cccnc1 | 6% | 98% (active) | 98.8% (active) | 9% | 98% (active) | 98% (active) | 7% | 98% (active) | 98.5% (active) | 5% | 98% (active) | 76.7% (active) | 8% | 98% (active) | 97.7% (active) | 7% | 98% (active) | 99% (active) |
| Clc1ccccc1C=Nc1cccc2ccccc12 | -10% | -24% | 22.4% | -14% | -17% | 32.4% | -9% | -1% | 27.1% | 18% | 8% | 13.9% | 13% | -3% | 35.8% | -33% | -54% | 23.4% |
| CC(=O)NC(Cc1ccc(Cl)cc1)C(=O)NC(Cc1ccc(Cl)cc1)C(=O)NC(Cc1cccnc1)C(=O)NC(CO)C(=O)NC(Cc1ccc(O)cc1)C(=O)NC(CCCN=C(N)N)C(=O)NC(CC(C)C)C(=O)NC(CCCN=C(N)N)C(=O)N1CCCC1C(=O)NC(C)C(=O)O (configuration not stated) (Ac-[Phe(4-Cl)][Phe(4-Cl)][3Pal]SYRLRPA-OH; configuration not given here) | -20% | -8% | 18.1% | -9% | -16% | 17.9% | -14% | 0% | 5.15% | -18% | -7% | 9.9% | -4% | 8% | 16.7% | 29% | -22% | 53.4% |
| C(=C\[n+]1ccc2ccccc2c1)/c1ccccc1 | -3% | 35% | 80% (active) | -2% | 12% | 26.9% | -4% | 38% | 68.7% | -3% | -3% | 42.5% | -5% | 27% | 8% | 10% | 10% | 74.9% (active) |
| CCCCCCCCN(CCCCCCCC)CC(O)c1cc(OCC)nc2ccccc12 (configuration not stated) | 2% | 96% (active) | 97.8% (active) | 4% | 97% (active) | 97.7% (active) | 4% | 96% (active) | 97.4% (active) | 3% | 96% (active) | 93.5% (active) | 9% | 97% (active) | 97.8% (active) | 9% | 95% (active) | 96.8% (active) |
| CC1CCC(C(C)C)C(OC(=O)Nc2ccc(S(=O)(=O)N(C)C)cc2)C1 (configuration not stated) | 25% | 82% (active) | 96% (active) | 18% | 92% (active) | 95.2% (active) | 46% | 83% (active) | 96% (active) | 8% | 82% (active) | 95.5% (active) | 29% | 90% (active) | 92.5% (active) | 32% | 88% (active) | 95.8% (active) |
| C/C(=N\NC(=S)NC12CC3CC(CC(C3)C1)C2)c1ccccn1 | 5% | 95% (active) | 97% (active) | 3% | 97% (active) | 97.9% (active) | 6% | 98% (active) | 98% (active) | -5% | 93% (active) | 94.7% (active) | 0% | 97% (active) | 97.1% (active) | -7% | 97% (active) | 97.3% (active) |
